Screens: PubChem BioAssay, National Center for Advancing Translational Sciences (NCATS)
IkB signaling: IkB Signaling | ABC-DLBCL IkBa-CBG/CBR dual luciferase ratio, 4 h; response scale: scaled: untreated 0%, proteasome inhibitor 100% | Potency, µM (series often up to 57.1 µM), for the others: top-dose IkBa stabilization activation | actives 0.04% (n = 110,000) | AID 445, 2006; active = well fitted curve in the direction sought with a large enough effect in the signal ratio, not every such curve was filed as active; inconclusive = small, poorly fitted or top-dose-only effect, or a change in a side signal; the % refers to the signal ratio;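 note: the direction sought is a rising ratio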
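Curves were fitted separately to fusion (green), unfused (red) and ratio luminescence, then classed by r2, magnitude and activity. Cells: OCI-Ly3, 4 h compound plus doxycycline at 37C; 10 uM MG-132 defined full response.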
CRE Fsk mod: Cell signaling CRE-BLA (Fsk stim); Potency, µM (doses to about 38.2 µM), inactives show at the highest dose activity change, negative = inhibition, usual class: activators; actives 2.5% (n = 71,000); CHO CRE-bla reporter (cAMP response element driving beta-lactamase), forskolin EC10, beta-lactamase ratio; active = well fitted activation curve with a large enough effect in the signal ratio, with a control signal flat, not every such curve was filed as active; inconclusive = small, poorly fitted or top-dose-only effect, or effect the other way, or a change in a side signal; the % refers to the signal ratio; note: % of control where 0% means no effect
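Modulation of forskolin signalling: compounds in titration series added with EC10 NKH 477 to CHO cells carrying a CRE-driven beta-lactamase reporter, 3 h, 37C. CCF4 FRET ratio (460/530 nm, ex 405 nm) gives %activity and AC50.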
p53ts 32C tox: qHTS Screen for Compounds that Selectively Target Cancer Cells with p53 Mutations: Cytotoxicity of p53ts Cells at the Permissive Temperature; H1299-p53A138V at 32C, ATP luminescence viability, 24 h; actives 0.93% (n = 130,000); Potency, µM (series often up to 46.1 µM), for the others: top-dose activity change, negative = cytotoxicity, most hits filed as cytotoxic; AID 924, 2007;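 note: 0% = DMSO and -100% = full killing by reference compound; nearly all actives have a fitted effect of over 55% in size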
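H1299-p53 A138V cells (temperature-sensitive p53) exposed 24 h to up to 46 uM compound at 32C, where p53 is wild-type in conformation. Viability read as ATP luminescence and normalised to DMSO and 100 uM tamoxifen. AC50 fitted with the Hill equation.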
p53ts 39C kill: qHTS Screen for Compounds that Selectively Target Cancer Cells with p53 Mutations: Cytotoxicity of p53ts Cells at the Nonpermissive Temperature; H1299-p53A138V viability at 39C, ATP luminescence, 24 h; Potency, µM (series often up to 46.1 µM), without a hit: top-dose activity change, negative = cell killing, usual class: cytotoxic; actives 1.5% (n = 130,000); AID 902, 2007; note: % is set by controls: 0 for no effect and ±100 for the full control effect; nearly all actives have a fitted effect of over 55% in size
Peg3 imprint: qHTS Assay for Compounds that Induce Erasure of Genomic Imprints; mouse ES Peg3-LacZ reporter, beta-gal luminescence, 40 h; actives 0.02% (n = 110,000); Potency, µM (highest dose often 60.7 µM), for the others: at the highest dose activity change, positive = activation, actives largely listed as activators; AID 1948, 2009
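Readout: BetaGlo luminescence (5 min, room temp) for LacZ from the normally silent maternal Peg3 allele in female Peg3LacZ-Neo ES cells. Cells 300/well, 40 h, 37C, 5% CO2. Data normalized per plate to negative controls.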
The depositor's hits bear a star; ? = inconclusive; / = no result shown; [ ] = another dose, or the depositor's remark. Shown are actives, neighbours in structure and some others; about 3% of the full set was active somewhere. Unless noted, calls come from the whole dose curve; as a rule, active = well fitted curve in the direction sought with a large enough effect; inconclusive = small, poorly fitted or top-dose-only effect, or another doubt; inactive = no such curve, though single readings can be large; an effect the other way counts as inactive or inconclusive. Potency is the fitted concentration of half-maximal effect.

SMILES	IkB signaling	CRE Fsk mod	p53ts 32C tox	p53ts 39C kill	Peg3 imprint
Clc1ccccc1-c1nc(-n2ccnc2)c2ccccc2n1	0.2%[11.4 µM]	?	13.7%	74.4%	-20.4%
CCOc1ccc(-c2nc(CSc3nncs3)cs2)cc1OC	-2.7%	5.01µM*	2.6%	-9.7%	-22.8%
CCNc1ncc2nc(CCc3ccccc3)c(=O)n(-c3ccccc3)c2n1	-2.7%[11.4 µM]	12.6µM*	4.8%	-3.0%	/
Cc1ccc(Cn2nnc3c(=O)n(Cc4cccc(C)c4)cnc32)cc1	?	?	7.6%	-8.0%	?
Cc1c(C(=O)OCc2ccccc2)[nH]c2c1C(=O)CC(c1ccco1)C2 (centres undefined)	?	0.794µM*	-12.4%	-22.8%	-31.8%
COc1cc(-c2noc(-c3ccco3)n2)cc(OC)c1OC	-1.0%	15.8µM*	14.6%	2.5%	-15.4%
Cc1nc2c(C(=O)NCCc3ccc(Cl)cc3)c[nH]n2c(=O)c1Cc1ccc(Cl)cc1	?	/	-25.0%	?	-6.0%[10.9 µM]
Cc1onc(-c2ccccc2Cl)c1-c1nc(-c2ccccn2)no1	-2.2%	12.6µM*	17.5%	7.3%	-10.1%
COc1ncc2nc(-c3cccs3)c(=O)n(Cc3cccs3)c2n1	0.7%[11.4 µM]	2.51µM*	9.2%	-1.5%	6.7%
COc1ccc(Oc2ncc3nc(-c4ccc(OC)cc4)c(=O)n(Cc4cccs4)c3n2)cc1	2.3%[11.4 µM]	?	-3.0%	8.1%	/
COc1ccc2nc(SCc3nc(N)nc(Nc4ccccc4)n3)[nH]c2c1	?	2µM*	-8.8%	-6.8%	-10.5%
COCCn1c(=O)c(-c2cccc(Cl)c2)nc2cncnc21	2.5%[11.4 µM]	?	2.7%	0.2%	-0.2%
CCC(C)Sc1nc2c(c(=O)[nH]c(=O)n2C)n1Cc1ccccc1Cl (centres undefined)	1.3%	5.01µM*	8.3%	1.5%	-18.0%
CCCCCCCN(C(=O)CCl)c1ccccc1C	/	/	?	25.1µM*	/
CCOC(=O)c1[nH]c2c(c1C)C(=O)CC(c1ccco1)C2 (centres undefined)	?	1µM*	17.7%	0.5%	-30.8%
CS(=O)(=O)Nc1cccc(-c2nc(N3CCOCC3)c3ccccc3n2)c1	-3.1%[11.4 µM]	2.51µM*	4.2%	12.6%	-8.0%
CCOC(=O)c1c(-c2ccccc2)csc1NC(=O)c1cc(-c2ccc(Cl)cc2)on1	?	/	5.8%	14.5%	-5.5%[10.9 µM]
CC(C)n1c(SCCCc2ccccc2)nc2c1c(=O)[nH]c(=O)n2C	6.3%	6.31µM*	1.2%	2.0%	-14.1%
Cc1cc(F)ccc1NC(=O)CS(=O)(=O)c1cccc2nsnc12	1.3%	/	14.6%	0.0398µM*	-8.2%[10.9 µM]
O=C(CSc1nc2ccccc2c(=O)[nH]1)c1ccccc1	/	/	14.0%	21.8%	/
O=C(N/N=C/C=C\c1ccccc1[N+](=O)[O-])c1cc(-c2ccc3ccccc3c2)n[nH]1	/	/	-6.7%	-5.8%	/
O=C(Nc1ccc(C(F)(F)F)cc1)c1cc(S(=O)(=O)NC2CCCCCC2)ccc1F	?	/	28.3%	?	-12.8%[10.9 µM]
CCCN(CCC)c1nc2ccccc2nc1C(C#N)C(=O)OCCOC (centres undefined)	0.2%	12.6µM*	19.9%	5.1%	-19.5%
Cc1ccc(-c2cc3c(nn2)-c2ccccc2C3=O)cc1	?	8.1%[7.6 µM]	0.501µM*	0.398µM*	-94.6%
Cc1cc(=S)[nH]c2ccccc12	-1.1%	?	-5.1%	-16.9%	-5.4%
SMILES	IkB signaling	CRE Fsk mod	p53ts 32C tox	p53ts 39C kill	Peg3 imprint
CCC(C)n1c(=N)c(C#N)cc2c(=O)n3ccccc3nc21 (centres undefined)	/	/	4.6%	5.9%	/
CCOc1cc(S(=O)(=O)n2c(C)nc3ccccc32)ccc1F	-1.1%	9.5%	-10.7%	21.7%	-38.5%
CCc1c(C)c2ccc(O)c(CN3CCN(c4ccccc4)CC3)c2oc1=O	-2.9%	/	?	?	-6.8%[10.9 µM]
CN(C(=O)c1cccc(Nc2ccc(-c3ccc4c(c3)OCCO4)nn2)c1)C1CCCCC1	/	/	12.6µM*	11.2µM*	/
C/C(=N/Nc1ccc2ccccc2n1)c1ccccc1O	?	-8.9%[7.6 µM]	3.16µM*	2.51µM*	-56.3%[10.9 µM]
Cc1ccc2c(c1)c1c(c(=O)n(-c3cccc(Cl)c3)c(=O)n1CC(=O)NCCC1=CCCCC1)n2C	3.8%	/	5.8%	-3.9%	26.0%[10.9 µM]
Cc1sc2nc3ccc(N4CCCC4)nn3c(=O)c2c1C	-0.9%	13.3%	-29.0%	?	-14.5%
COC(=O)c1c(-c2cccnc2)csc1NC(=O)c1cc(C)on1	?	2.51µM*	?	-29.6%	-25.9%
Cc1ccc(S(=O)(=O)c2c(Nc3cc(F)ccc3F)sc(C(=O)c3ccc(F)cc3)c2N)cc1	?	/	1.7%	-7.0%	6.5%[10.9 µM]
COc1ccc(OC)c2c(=S)c3ccccc3[nH]c12	?	20µM*	1.5%	-11.4%	-20.2%
COc1ccc(OC)c(-c2nnc3n(CCc4ccccc4)c(=O)c4ccccc4n23)c1	?	/	6.1%	12.6µM*	-13.2%[10.9 µM]
C[C@]12CC[C@H](O)CC1=CC[C@H]1[C@@H]2CC[C@@]2(C)C(N(CCO)CCO)CC[C@@H]12 (some centres undefined)	/	/	/	/	3.0%[10.9 µM]
Cc1cc2c(n1-c1ccc(C(=O)NCCc3ccc(Cl)cc3)cc1)CCCC2	/	/	-12.9%	/	/
Cc1cccc(-c2nc(CN3CCCC(C(=O)NCCc4ccc(Cl)cc4)C3)c(C)o2)c1 (centres undefined)	?	/	?	12.6µM*	-13.5%[10.9 µM]
O=C(NCC1CCN(Cc2ccccc2F)CC1)Nc1ccc(F)c(Cl)c1	?	/	9.4%	-26.3%	-13.4%[10.9 µM]
CCc1c(C)c2cc(Cl)c(O)c(CN(CC)CC)c2oc1=O	-1.0%	10µM*	0.6%	2.6%	-7.3%
Cc1ccc(NC(=O)CN2C(=O)C(c3ccc(C)cc3)=NC23CCCCCC3)cc1	?	/	21.0%	-9.0%	?
CC(C)Sc1nc(-c2cccs2)nc2c1c(=O)n(C)c(=O)n2C	-0.5%	3.16µM*	-11.3%	11.8%	-6.5%
O=C(NCc1cccnc1)c1ccc(CN2CCc3ccccc3C2)cc1	/	/	2.0%	10.6%	/
CCC(C)n1cnc2c(c1=O)c1nc3ccccc3nc1n2-c1ccc2c(c1)OCCO2 (centres undefined)	-0.8%	?	7.5%	6.6%	2.2%
CCCCCCCCCCCCCCCC(=O)OCC(O)C1OC(=O)C(O)=C1O (centres undefined)	/	/	/	/	-6.9%
CCc1ccc(S(=O)(=O)c2nnn(-c3cccc(C)c3)c2N)cc1	?	/	5.6%	-16.3%	-9.5%[10.9 µM]
